Compounds with a hit are over-represented: about 20% of the library has one in this group of screens.
Shiga inhibitor = blocks Shiga toxin action in Vero cells | Vero cells, Shiga toxin protein synthesis inhibition reporter | inhibition, % at 38.7 µM | 290,000 tested, 9.2% active | AID 2315; in the data active = inhibition mostly above about 28%, no sharp cut-off; inactive = mostly below about 43%; also: 0% is about no effect
CHX counter = counter-screen hit for Shiga toxin inhibitors, cycloheximide. cell reporter, cycloheximide protein synthesis inhibition counterscreen. max response, %. 300,000 tested, 12% active. AID 2314; in the data active = max response mostly above about 13%, no sharp cut-off; inactive = mostly below about 14%; also: read at 38.3 µM for the half of the compounds with a filed dose; 0% is about no effect
Pf growth 96h = P. falciparum growth inhibition at 96 hour, primary screen for plastid delayed-death inhibitors | P. falciparum luciferase reporter growth, 96 h | Potency, µM (top dose mostly 28.7 µM), for the others: at the highest dose activity change, negative = inhibition, hits mostly inhibitors | 320,000 tested, 6.9% active; also: potency is read from the fitted curve at half-maximal effect; % is scaled to controls: 0 for no effect and ±100 for the full control effect
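Parasite growth measured via integrated firefly luciferase reporter in P. falciparum. Infected erythrocytes at 2% hematocrit, 0.05% parasitemia final were treated 96 hours at 37 C under 5% CO2, and luminescence was read.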
HCMV inh = inhibitors of human cytomegalovirus | HFF cells, HCMV-luciferase reporter, 72 h; hits give low values | activity change, negative = inhibition, % at 57.5 µM | 410,000 tested, 4.5% active | AID 1259415; in the data active = activity change below about -60%; inconclusive = no clear call, values can overlap the other calls; inactive = above about -39%; also: % is scaled to controls: 0 for no effect and ±100 for the full control effect
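Two-dose cell screen: HFF monolayers treated with compounds and infected with luciferase-expressing HCMV at 1 PFU/cell, 72 h at 37C, then lysed for luciferase measurement.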
Pf growth 48h = inhibits P. falciparum growth in the first generation, 48 h; 310,000 tested, 5.9% active; P. falciparum luciferase growth in erythrocytes, 48 h; Potency, µM (top dose mostly 28.7 µM), for inactives: top-dose activity change, negative = inhibition, actives largely listed as inhibitors; AID 504832; also: potency is read from the fitted curve at half-maximal effect; % is scaled to controls: 0 for no effect and ±100 for the full control effect
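Erythrocytes infected with P. falciparum carrying an integrated firefly luciferase reporter (2% hematocrit, 0.1% parasitemia final) were exposed to compounds in RPMI 1640 with 0.5% Albumax at 37 C, 5% CO2. Growth inhibition was scored as reduced luminescence.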
Starred values were filed as active, the others as inactive; ? = inconclusive; · = no result shown; + = active, no number. Unless noted, calls follow the shape of the dose curve; as a rule, active = well fitted inhibition curve with a large enough effect; inconclusive = small, poorly fitted or top-dose-only effect, or another doubt; inactive = no such curve, though single readings can be large or run the other way.

SMILES	Shiga inhibitor	CHX counter	Pf growth 96h	HCMV inh	Pf growth 48h
CC1CCCC(NC(=O)NC(=O)CCl)C1C (stereo not given)	-8	4	10µM*	-29	0.033µM*
Cc1cc(C)c2c3c(sc2n1)C(c1cccc(F)c1)C(C#N)=C(N)O3 (stereo not given)	-5	0	?	?	·
Cc1ccc(OCC(=O)OCC(=O)c2ccccc2)cc1C	-5	0	?	31	17%
CN1CCN(Cc2ccc(-c3ccc(Cl)cc3)o2)CC1	67	26*	·	-9	-2%
O=C(NCC1CCN(Cc2ccc(F)cc2)CC1)c1cc2ccc3cccnc3c2[nH]1	·	·	·	-68*	·
CCc1ccccc1NC(=O)NCc1ccc2c(c1)CCN2C(=O)c1ccccc1	·	·	·	23	·
N#Cc1nc(-c2ccc(Cl)cc2)oc1NCc1ccco1	91*	28*	·	0	26%
O=C(COc1ccccc1)NC(NC(=S)Nc1ccccc1O)C(Cl)(Cl)Cl (stereo not given)	-10	-3	6%	-1	?
Cc1ccc(S(=O)(=O)CC(=O)c2cc3cccc(C)c3oc2=O)cc1	-6	-1	16%	-13	18%
Cc1ccc(NC(=O)N2CCCCCC2)cc1	84*	36*	?	59	84%
COc1cc(/C=N/NC(=O)c2ccoc2C)cc(OC)c1OC	·	·	·	164	·
Cc1cc(/C=C\c2ccc3cc(N(C)C)ccc3[n+]2C)c(C)n1-c1ccccc1	·	·	0.0033µM*	·	0.26µM*
N#C/C(=C\c1ccc(OCc2ccccc2)cc1)C(=O)Nc1ccc(C(=O)O)cc1	46*	26*	34%	43	10%
Cn1c(C(=O)NCc2cccs2)cc2oc3ccccc3c21	82*	62*	·	-80*	59%
Cc1ccc2nc3c(cc(S(=O)(=O)c4ccccc4)c(=N)n3Cc3ccco3)c(=O)n2c1	39*	33*	-19%	47	-78%
N#Cc1nc(-c2ccc(Cl)cc2)oc1NCc1cccc2c1OCO2	29	28	?	46	-8%
Cc1ccc(CNC(=O)CCCCCn2c(=O)c3sccc3n(CC(=O)Nc3c(C)cc(C)cc3C)c2=O)cc1	·	·	·	2	·
Oc1c(Br)cc(Br)cc1CNc1cccc2cccnc12	-13	-6	?	98	?
COC(=O)C(C(C)C)N1CC(=O)c2ccccc2S1(=O)=O (stereo not given)	-3	-2	·	·	·
O=C(CSCCO)Nc1ccc(C23CC4CC(CC(C4)C2)C3)cc1	53*	24*	51%	19	215%
Clc1ccc(/C(Cc2nc3ccccc3[nH]2)=N\Nc2ccccc2)cc1	34*	37*	?	-32	?
O=C(CN1C(=O)COc2ccccc21)N1CCCC1	-3	-1	4%	-10	?
COC(=O)C1=CN(C(C)c2ccccc2)C=C(C(=O)OC)C1c1cc(OC)c(OC)c(OC)c1 (stereo not given)	-1	8	33%	?	1.5µM*
CCOc1ccc(-n2c(C)c(C(=O)O)c3cc(OC)ccc32)cc1	7	0	9%	?	?
CCOc1ccc(N(CC(=O)Nc2ccc(OC)cc2)S(=O)(=O)c2ccc(Cl)cc2)cc1	·	·	·	4	·
SMILES	Shiga inhibitor	CHX counter	Pf growth 96h	HCMV inh	Pf growth 48h
O=C(COC(=O)C12CC3CC(CC(O)(C3)C1)C2)Nc1ccccc1OC(F)F	4	11	-57%	-6	-28%
COc1cc(CSc2ncn[nH]2)c(OC)cc1CSc1ncn[nH]1	-6	8	13µM*	-20	?
Cc1nn(-c2ccccc2)c(Cl)c1/C=N/NC(=O)c1[nH]ncc1Br	45*	29*	32%	9	16%
CCN(CC)C(=O)c1cc2c(=O)n3cccc(C)c3nc2s1	42	27*	5%	109	20%
COCCNC(=O)C1CCN(Cc2cccc(OCc3ccccc3)c2)CC1	·	-3	-23%	86	-2%
Cc1ccc(CNCC2CCCO2)o1 (stereo not given)	-7	-5	13µM*	25	-3%
O=C(O)c1ccc(-c2noc(-c3ccccc3C(F)(F)F)n2)cc1	·	·	·	64	·
Cc1nnc(NC(=O)c2ccccc2NC(=O)c2ccccc2)s1	15	-1	-22%	4	-16%
